Reference: ChEMBL document CHEMBL1961873, “Compounds: GSK PKIS; Assays: Nanosyn kinase panel” (2012)

Key:
[1] = target: T1, Inhibitor of nuclear factor kappa-B kinase subunit epsilon (Homo sapiens) (UniProt Q14164); conditions: at 1 µM;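 further: reported values are averaged percent inhibition figures against human IKKε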
T1 sequence (whole entry): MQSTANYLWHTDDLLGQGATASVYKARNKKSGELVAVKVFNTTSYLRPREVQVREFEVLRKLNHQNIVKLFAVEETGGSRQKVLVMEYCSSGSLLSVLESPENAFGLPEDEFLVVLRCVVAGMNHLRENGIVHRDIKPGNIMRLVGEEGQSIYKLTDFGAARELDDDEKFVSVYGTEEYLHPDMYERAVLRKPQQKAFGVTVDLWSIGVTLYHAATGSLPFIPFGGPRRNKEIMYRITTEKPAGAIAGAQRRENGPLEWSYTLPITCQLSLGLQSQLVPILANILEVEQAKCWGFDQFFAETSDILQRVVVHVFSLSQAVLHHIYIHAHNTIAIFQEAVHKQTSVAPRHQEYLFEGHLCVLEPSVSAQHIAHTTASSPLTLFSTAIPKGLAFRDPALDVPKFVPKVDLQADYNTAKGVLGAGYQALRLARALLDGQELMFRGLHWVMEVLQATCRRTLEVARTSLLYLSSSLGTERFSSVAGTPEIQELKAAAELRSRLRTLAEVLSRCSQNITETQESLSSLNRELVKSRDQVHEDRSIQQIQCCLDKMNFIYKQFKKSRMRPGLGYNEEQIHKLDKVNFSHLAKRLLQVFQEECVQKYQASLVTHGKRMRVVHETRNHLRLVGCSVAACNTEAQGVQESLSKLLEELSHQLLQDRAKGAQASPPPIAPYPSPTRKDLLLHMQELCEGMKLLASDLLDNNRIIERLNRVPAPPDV

[2] = target: T2, Serine/threonine-protein kinase Nek1 (Homo sapiens) (UniProt Q96PY6); conditions: at 0.1 µM
T2 sequence (whole entry): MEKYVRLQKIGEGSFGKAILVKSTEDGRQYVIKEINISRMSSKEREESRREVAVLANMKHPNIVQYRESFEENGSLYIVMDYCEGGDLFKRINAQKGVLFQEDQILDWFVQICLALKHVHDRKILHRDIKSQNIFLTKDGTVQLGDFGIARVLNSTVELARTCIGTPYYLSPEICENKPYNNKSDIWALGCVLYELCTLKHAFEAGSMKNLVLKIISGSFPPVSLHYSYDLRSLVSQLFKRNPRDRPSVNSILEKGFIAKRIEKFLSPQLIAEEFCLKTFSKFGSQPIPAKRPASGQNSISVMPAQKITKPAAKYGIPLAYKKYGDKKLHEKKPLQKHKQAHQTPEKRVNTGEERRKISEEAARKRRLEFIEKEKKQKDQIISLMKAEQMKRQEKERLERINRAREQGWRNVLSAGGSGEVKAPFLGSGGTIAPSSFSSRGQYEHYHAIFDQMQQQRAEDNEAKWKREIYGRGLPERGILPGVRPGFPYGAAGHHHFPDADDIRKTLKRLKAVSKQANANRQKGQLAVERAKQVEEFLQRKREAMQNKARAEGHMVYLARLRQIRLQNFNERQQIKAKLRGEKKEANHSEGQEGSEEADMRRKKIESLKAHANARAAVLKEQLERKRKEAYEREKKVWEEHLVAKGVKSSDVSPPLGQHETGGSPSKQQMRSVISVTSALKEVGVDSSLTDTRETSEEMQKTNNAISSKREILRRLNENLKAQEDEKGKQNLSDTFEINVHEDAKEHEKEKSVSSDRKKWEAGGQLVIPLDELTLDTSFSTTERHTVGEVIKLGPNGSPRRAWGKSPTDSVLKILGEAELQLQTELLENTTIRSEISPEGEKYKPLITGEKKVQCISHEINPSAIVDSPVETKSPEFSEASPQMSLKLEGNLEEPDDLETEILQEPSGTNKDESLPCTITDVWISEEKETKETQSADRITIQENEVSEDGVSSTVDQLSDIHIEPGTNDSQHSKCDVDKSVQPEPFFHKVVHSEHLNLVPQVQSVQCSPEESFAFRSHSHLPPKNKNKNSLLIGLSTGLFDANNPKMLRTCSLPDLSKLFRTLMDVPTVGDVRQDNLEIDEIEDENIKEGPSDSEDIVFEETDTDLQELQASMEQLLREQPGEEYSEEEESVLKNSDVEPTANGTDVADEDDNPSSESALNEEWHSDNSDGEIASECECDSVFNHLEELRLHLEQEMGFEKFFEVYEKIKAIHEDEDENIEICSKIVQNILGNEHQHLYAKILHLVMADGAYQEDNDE

[3] = target: T2, Serine/threonine-protein kinase Nek1 (Homo sapiens); conditions: at 1 µM
[4] = target: T3, Serine/threonine-protein kinase Nek2 (Homo sapiens) (UniProt P51955); conditions: at 0.1 µM
T3 sequence (whole entry): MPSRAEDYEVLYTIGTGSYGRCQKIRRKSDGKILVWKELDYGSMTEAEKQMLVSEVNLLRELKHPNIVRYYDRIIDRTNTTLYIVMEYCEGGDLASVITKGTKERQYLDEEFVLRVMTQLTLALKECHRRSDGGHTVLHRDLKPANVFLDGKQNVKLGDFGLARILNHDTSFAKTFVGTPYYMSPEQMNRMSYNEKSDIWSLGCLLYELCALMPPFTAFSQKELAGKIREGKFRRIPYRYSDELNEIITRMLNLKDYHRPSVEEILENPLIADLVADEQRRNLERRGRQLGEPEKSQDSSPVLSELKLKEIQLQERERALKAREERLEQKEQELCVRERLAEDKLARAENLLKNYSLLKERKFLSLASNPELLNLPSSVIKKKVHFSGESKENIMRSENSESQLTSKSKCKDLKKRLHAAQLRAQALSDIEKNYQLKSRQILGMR

[5] = target: T3, Serine/threonine-protein kinase Nek2 (Homo sapiens); conditions: at 1 µM
[6] = target: Serine/threonine-protein kinase Nek6 (Homo sapiens) (UniProt Q9HC98); conditions: at 0.1 µM
[7] = target: Serine/threonine-protein kinase Nek6 (Homo sapiens) (UniProt Q9HC98); conditions: at 1 µM
[8] = target: Serine/threonine-protein kinase Nek7 (Homo sapiens) (UniProt Q8TDX7); conditions: at 1 µM
[9] = target: T4, Serine/threonine-protein kinase Nek9 (Homo sapiens) (UniProt Q8TD19); conditions: at 0.1 µM;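 further: reported value is the mean percent inhibition of NEK9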
T4 sequence (whole entry): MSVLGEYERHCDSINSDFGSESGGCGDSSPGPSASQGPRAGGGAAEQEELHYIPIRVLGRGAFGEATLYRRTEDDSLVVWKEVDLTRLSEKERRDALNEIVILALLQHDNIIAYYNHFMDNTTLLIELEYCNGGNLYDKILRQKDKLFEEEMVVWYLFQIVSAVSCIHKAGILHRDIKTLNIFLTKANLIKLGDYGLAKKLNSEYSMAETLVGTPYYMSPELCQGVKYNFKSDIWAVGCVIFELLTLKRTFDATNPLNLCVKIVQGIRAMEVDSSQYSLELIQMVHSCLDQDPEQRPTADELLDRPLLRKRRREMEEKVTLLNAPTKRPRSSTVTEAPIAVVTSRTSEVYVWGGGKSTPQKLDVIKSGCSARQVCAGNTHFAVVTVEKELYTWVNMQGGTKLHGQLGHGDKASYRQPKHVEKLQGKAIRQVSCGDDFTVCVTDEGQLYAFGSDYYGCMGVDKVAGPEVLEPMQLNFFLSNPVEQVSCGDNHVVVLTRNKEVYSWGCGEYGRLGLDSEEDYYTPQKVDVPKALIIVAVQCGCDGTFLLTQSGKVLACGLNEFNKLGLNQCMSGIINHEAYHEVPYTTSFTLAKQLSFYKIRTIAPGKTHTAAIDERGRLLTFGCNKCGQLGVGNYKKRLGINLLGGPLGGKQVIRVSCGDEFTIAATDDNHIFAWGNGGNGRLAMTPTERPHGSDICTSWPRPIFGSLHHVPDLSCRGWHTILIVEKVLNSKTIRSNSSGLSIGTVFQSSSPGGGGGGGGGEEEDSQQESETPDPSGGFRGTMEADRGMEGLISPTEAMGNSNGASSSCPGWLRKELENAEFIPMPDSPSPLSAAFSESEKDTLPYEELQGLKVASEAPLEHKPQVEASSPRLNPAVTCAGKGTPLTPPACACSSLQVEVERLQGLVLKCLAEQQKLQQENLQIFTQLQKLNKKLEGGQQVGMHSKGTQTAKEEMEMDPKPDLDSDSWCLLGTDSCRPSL

[10] = target: Serine/threonine-protein kinase Nek7 (Homo sapiens) (UniProt Q8TDX7); conditions: at 0.1 µM

Chain of Serine/threonine-protein kinase Nek7 (Homo sapiens) (Q8TDX7 whole entry, looked up): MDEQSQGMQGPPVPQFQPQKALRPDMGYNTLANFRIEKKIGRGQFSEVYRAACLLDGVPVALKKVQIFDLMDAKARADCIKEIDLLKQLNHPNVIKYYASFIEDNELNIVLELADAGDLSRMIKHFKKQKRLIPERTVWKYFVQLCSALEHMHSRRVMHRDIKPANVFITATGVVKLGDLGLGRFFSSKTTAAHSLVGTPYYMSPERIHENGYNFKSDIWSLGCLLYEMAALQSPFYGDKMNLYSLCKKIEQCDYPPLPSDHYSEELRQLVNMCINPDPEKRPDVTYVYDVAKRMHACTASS
Chain of Serine/threonine-protein kinase Nek6 (Homo sapiens) (Q9HC98 whole entry): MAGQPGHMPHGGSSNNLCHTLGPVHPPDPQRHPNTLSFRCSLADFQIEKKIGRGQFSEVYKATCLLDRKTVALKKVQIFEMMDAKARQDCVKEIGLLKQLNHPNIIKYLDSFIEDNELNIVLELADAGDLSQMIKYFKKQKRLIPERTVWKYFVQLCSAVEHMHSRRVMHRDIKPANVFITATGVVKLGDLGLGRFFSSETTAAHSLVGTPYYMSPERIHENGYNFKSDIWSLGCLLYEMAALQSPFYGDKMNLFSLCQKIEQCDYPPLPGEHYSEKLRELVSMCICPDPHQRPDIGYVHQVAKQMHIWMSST

SMILES | inhibition [1] [%] | inhibition [2] [%] | inhibition [3] [%] | inhibition [4] [%] | inhibition [5] [%] | inhibition [6] [%] | inhibition [7] [%] | inhibition [8] [%] | inhibition [9] [%] | inhibition [10] [%]
c1ccc(Oc2ccc(Nc3ncc(-c4ccccc4)o3)cc2)cc1 | 3.43 | 0.18 | 1.89 | 1.83 | 1.51 | -0.2 | 0.96 | 1.97 | 0.25 | 
NS(=O)(=O)c1ccc(N/N=C2\C(=O)Nc3ccc(-c4cnco4)cc32)cc1 | 26.5 | 0.9 | -0.1 | 2.64 | 1.79 | 1.55 | 1.55 | 8.73 | 2.34 | 2.6
O=C1Nc2ccc(I)cc2C1=Cc1cc(Br)c(O)c(Br)c1 | 3.78 | 2.45 | 3.61 | 4.91 | 3.15 | 1.35 | 3.89 | 10.6 | 9.81 | 4.66
Fc1ccc(-c2nc3n(c2-c2ccncc2)CCS3)cc1 | 4.11 | 2.77 | 2.98 | 4.83 | 4.36 | 0.55 | 0.72 | 2.5 | 2.21 | 5.52
C/C(Nc1ccc(S(N)(=O)=O)cc1)=C1/C(=O)Nc2ccccc21 | 2.23 | -0.12 | 0.52 | -0.14 | 0.19 | -4.26 | -0.83 | -0.23 | 2.83 | 
CS(=O)(=O)CCNCc1ccc(-c2ccc3ncnc(Nc4ccc(OCc5ccccc5)c(Br)c4)c3c2)o1 | 4.71 | 1.95 | 1.93 | 5.02 | 3.81 | 4.55 | 3.89 | 5.42 | 6.05 | 3.08
Cc1ccc(C(=O)NC(C)C)cc1-c1ccc(C(=O)NCC2CC2)cc1 | -4.16 | -1.29 | -1.39 | -3.14 | -3.6 | -3.09 | -3.72 | -4.59 | 3.16 | -6.3
Fc1ccc(-c2ncn(CCCN3CCOCC3)c2-c2ccncc2)cc1 |  | 0.93 | 0.52 | -0.45 | -0.45 | 1.11 | -0.51 | 1.74 | 0.56 | 2.31
COc1cc2ncn(-c3cc(OCc4cccs4)c(C(N)=O)s3)c2cc1OC | 7.71 | 3.32 | 7.88 | 4.6 | 15.3 | 3.67 | 6.02 | 2.38 | 5.68 | 1.64
